{
  "source": "PubChem BioAssay (Tox21)",
  "note": "Results filed as inconclusive are left out. A call without a number means that no potency is given here. Unmarked numbers belong to inactive results. Activity calls are given as the source filed them. Calls come from the whole dose curve; as a rule, active = well fitted cell-killing curve with a large enough effect in the repeat runs; inconclusive = weak or mixed curves, or effect the other way; inactive = flat fitted curve, though single readings scatter. Potency is the fitted concentration of half-maximal effect.",
  "data": [
    {"assay": "qHTS RealTime-Glo MT Cell Viability Assay in HEK293 cells - 8 hour (AID 1224887); note: nearly all actives have a fitted effect of over 50% in size; for activity change, negative = cytotoxicity: top concentration of the series differs between compounds", "details": "RealTime-Glo luminescence; series mostly up to 76.8 µM", "from_the_text": "U.S. Tox21 Program National Center for Advancing Translational Sciences [NCATS] NIH Chemical Genomics Center [NCGC] U.S. Environmental Protection Agency [EPA] National Institutes of Environmental Health Sciences [NIEHS] National Toxicology Program [NTP] U.S. Food and Drug Administration [FDA] Tox21 Assay Overview: Measure of cell viability is critical in the cell-base assay. Analysis of cell viability is necessary for the characterization of cell responses to cytotoxic drugs and environmental stress. A RealTime-Glo MT Cell Viability Assay to monitor cell viability in real time of continues cell culture during 40 hours of compound treatment was used to screen Tox21 10K library compounds in Hek293 cells. The RealTime-Glo MT Cell Viability Assay is a nonlytic, homogeneous, bioluminescent method to measure cell viability in real time using a simple, plate-based method. The assay involves adding NanoLuc luciferase and a cell-permeant prosubstrate to cells in culture. Viable cells reduce the proprietary prosubstrate to generate a substrate for NanoLuc luciferase. This substrate diffuses from cells into the surrounding culture medium, where it is rapidly used by the NanoLuc Enzyme to produce a luminescent signal. The signal correlates with the number of viable cells, making the assay well suited for cytotoxicity studies.\nTox21 Assay Protocol Summary: The mixture of Hek293 cell suspension and reagents were dispensed at 600cells/6 ul/well in 1536-well tissue culture treated black solid bottom plates using a Multidrop dispenser. After the assay plates were incubated at a 37 C/5% CO2 incubator for 5 hours, 23 nL of compounds dissolved in DMSO, positive and negative controls was transferred to the assay plate by a pintool work station. The plates were incubated at 37 C for 40 hours. The luminescence intensity were measured at 0h, 8h, 16h, 24h, 32h and 40h time points using ViewLux plate reader during compound treatment.", "values": [
      {"smiles": "COC(=O)CCCCCCCCC(=O)OC", "Potency": "inactive"},
      {"smiles": "CCCCCCCCCCC1CO1", "note": "(stereo not given)", "Potency": "inactive"},
      {"smiles": "COc1ccc(N=[N+]([O-])c2ccc(OC)cc2)cc1", "Potency": "inactive"},
      {"smiles": "CC(C)c1cccc(C(C)C)c1N", "Potency": "inactive"},
      {"smiles": "Nc1ncnc2c1ncn2Cc1c(F)cccc1Cl", "Potency": "inactive"},
      {"smiles": "Cn1ccc2cc3c(cc21)CCN3C(=O)Nc1cccnc1", "activity change, negative = cytotoxicity": "-3.76% [at 15.8 µM]"},
      {"smiles": "[O-][N+](=Nc1ccccc1)c1ccccc1", "Potency": "inactive"},
      {"smiles": "CCO[Si](C)(OCC)OCC", "Potency": "inactive"},
      {"smiles": "CN1[C@@H]2CC[C@H]1CC(NC(=O)n1c(=O)[nH]c3ccccc31)C2", "note": "(stereo not given in full)", "Potency": "inactive"},
      {"smiles": "NC(=S)Nc1cccc2ccccc12", "activity change, negative = cytotoxicity": "11.2% [at 6.97 µM]"},
      {"smiles": "COC(=O)CCCC(=O)O", "Potency": "inactive"},
      {"smiles": "COCCOC(=O)CC#N", "Potency": "inactive"},
      {"smiles": "Cc1c(C)n(CCN(C)C)c2ccc(C(=O)OCCN(C)C)cc12", "Potency": "inactive"},
      {"smiles": "Nc1cc(C(Cl)=C(Cl)Cl)c(S(N)(=O)=O)cc1S(N)(=O)=O", "Potency": "inactive"},
      {"smiles": "CCCCCN(CCCCC)C(=O)C(CCC(=O)O)NC(=O)c1ccc(Cl)c(Cl)c1", "note": "(stereo not given)", "Potency": "inactive"},
      {"smiles": "COc1cc(C(=O)N2CCOCC2)cc(OC)c1OC", "Potency": "inactive"},
      {"smiles": "CC(C)(O)C(=O)c1ccc(OCCO)cc1", "Potency": "inactive"},
      {"smiles": "Cn1cnc2c(=O)[nH]c(N)nc21", "Potency": "inactive"},
      {"smiles": "Nc1cc(N)cc(C(=O)O)c1", "Potency": "inactive"},
      {"smiles": "CCCCCC[C@@H](CCC)C(=O)O", "Potency": "inactive"},
      {"smiles": "COc1ccc2cc(C=O)ccc2c1", "Potency": "inactive"},
      {"smiles": "C(=C(c1ccccc1)c1ccccc1)c1ccccc1", "Potency": "inactive"},
      {"smiles": "O=[N+]([O-])c1ccc(CCO)cc1", "Potency": "inactive"},
      {"smiles": "CC(C)=CC(=O)O", "Potency": "inactive"},
      {"smiles": "C=CCOCC(O)CS(=O)(=O)O", "note": "(stereo not given)", "Potency": "inactive"},
      {"smiles": "CN(C)CCn1nnnc1SCC1=C(C(=O)O)N2C(=O)[C@@H](NC(=O)Cc3csc(N)n3)[C@H]2SC1", "Potency": "inactive"},
      {"smiles": "C=CC(=O)N1CCOCC1", "Potency": "inactive"},
      {"smiles": "CC(=O)OC(C)(C)C", "Potency": "inactive"},
      {"smiles": "CC(C)CCOC(=O)CC(C)C", "Potency": "inactive"},
      {"smiles": "Cc1ccccc1Br", "Potency": "inactive"},
      {"smiles": "NC(=O)Nc1nc2ccccc2[nH]1", "Potency": "inactive"},
      {"smiles": "Cc1nc(-c2ccc(OCC(C)C)c(C#N)c2)sc1C(=O)O", "Potency": "inactive"},
      {"smiles": "c1ccc(CCCc2ccccn2)cc1", "Potency": "inactive"},
      {"smiles": "CCCCCCC(=O)OCC", "Potency": "inactive"},
      {"smiles": "CN(C)C(=O)C(CCN1CCC(O)(c2ccc(Cl)cc2)CC1)(c1ccccc1)c1ccccc1", "Potency": "12 µM (active)"},
      {"smiles": "OCC(CO)(CO)COCC(CO)(CO)CO", "Potency": "inactive"},
      {"smiles": "CC/C=C\\CCCCO", "Potency": "inactive"},
      {"smiles": "Cc1ccc(N)cc1[N+](=O)[O-]", "Potency": "inactive"},
      {"smiles": "COc1cccc(Br)c1", "Potency": "inactive"},
      {"smiles": "CNC(=O)c1c(I)c(NC(=O)CCCCC(=O)Nc2c(I)c(C(=O)O)c(I)c(C(=O)NC)c2I)c(I)c(C(=O)O)c1I", "Potency": "inactive"}
    ]}
  ]
}
